Data as given in ChEMBL document CHEMBL1961873, “Compounds: GSK PKIS; Assays: Nanosyn kinase panel” (2012).

These molecules were tested against Fibroblast growth factor receptor 4 (Homo sapiens) (UniProt P22455). Conditions: at 1 µM.
Chain of Fibroblast growth factor receptor 4 (Homo sapiens) (P22455 22-802 limits assumed): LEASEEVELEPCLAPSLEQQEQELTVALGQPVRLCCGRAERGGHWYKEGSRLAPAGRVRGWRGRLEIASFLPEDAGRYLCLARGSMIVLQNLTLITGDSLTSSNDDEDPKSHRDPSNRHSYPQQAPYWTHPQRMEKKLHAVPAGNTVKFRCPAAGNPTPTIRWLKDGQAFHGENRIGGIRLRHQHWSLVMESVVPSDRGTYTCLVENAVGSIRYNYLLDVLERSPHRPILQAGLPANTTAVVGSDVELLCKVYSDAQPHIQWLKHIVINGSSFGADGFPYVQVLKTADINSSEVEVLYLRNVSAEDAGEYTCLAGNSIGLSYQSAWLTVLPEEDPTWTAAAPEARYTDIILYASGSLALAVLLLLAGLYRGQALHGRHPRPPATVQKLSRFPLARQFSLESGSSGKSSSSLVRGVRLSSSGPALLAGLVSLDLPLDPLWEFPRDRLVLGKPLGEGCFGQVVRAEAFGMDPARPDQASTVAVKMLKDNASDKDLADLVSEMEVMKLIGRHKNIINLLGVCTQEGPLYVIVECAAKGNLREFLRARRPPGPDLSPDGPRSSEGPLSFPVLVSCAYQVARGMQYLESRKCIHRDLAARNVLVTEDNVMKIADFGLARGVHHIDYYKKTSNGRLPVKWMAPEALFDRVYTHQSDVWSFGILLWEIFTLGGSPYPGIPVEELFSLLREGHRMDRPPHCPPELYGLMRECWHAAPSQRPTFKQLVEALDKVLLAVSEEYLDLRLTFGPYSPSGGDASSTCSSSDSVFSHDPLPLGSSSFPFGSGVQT
With `Fc1cccc(COc2ccc(Nc3ncnc4sc(-c5cccs5)cc34)cc2Cl)c1` the inhibition was 3.41%. `CC1=C(C(=O)Nc2ccc3[nH]ncc3c2)C(c2ccc(F)cc2)NC(=O)N1` (stereo not drawn) was tested, and the inhibition was 7.73%. For `CCn1c(-c2nonc2N)nc2c(N3CCCC3)nccc21`, the inhibition was -0.48%. In the case of `NS(=O)(=O)c1ccc(N/N=C2\C(=O)Nc3ccc(C(=O)NCCc4c[nH]cn4)cc32)cc1`, the inhibition is reported as 2.39%. Molecule `CC(C)=Cc1cccc2c1/C(=N/Nc1ccc(S(N)(=O)=O)cc1)C(=O)N2` has an inhibition of 1.59%. Molecule `COc1cc2ncn(-c3cc(O[C@H](C)c4ccccc4Cl)c(C(N)=O)s3)c2cc1OC` has an inhibition of 8.7%. `COc1cc2ncn(-c3cc(O[C@@H](C)c4ccccc4Cl)c(C(N)=O)s3)c2cc1OC` gave an inhibition of 2.7%. Work on `Fc1cccc(COc2ccc(Nc3ncnc4cc(-c5ccc[nH]5)sc34)cc2Cl)c1` yielded an inhibition of -3.31%. For `CN1CCC(C(=O)Nc2n[nH]c3nnc(-c4ccccc4)cc23)CC1`, the inhibition was -0.57%. `Cn1cc(C=C2C(=O)Nc3cccnc32)c2ccccc21` was tested, and the inhibition was 14.1%. For `COc1ccc(-c2nn3ncccc3c2-c2ccnc(Nc3ccc(Cl)c(C(F)(F)F)c3)n2)cc1`, the inhibition was 0.98%. `NC(=O)c1cccc(Nc2nccc(Nc3cccc4[nH]ncc34)n2)c1` showed an inhibition of 6.94%. In the case of `COc1ccc(-c2ccncc2)cc1C(N)=O`, the inhibition is reported as 1.48%. In the case of `CS(=O)(=O)CCN(CC#N)Cc1ccc(-c2ccc3ncnc(Nc4ccc(OCc5cccc(F)c5)c(Cl)c4)c3c2)o1`, the inhibition is reported as -4.08%. `CNC(=O)c1cncc(/C=C/c2c(Cl)cccc2Cl)c1` was tested, and the inhibition was 1.17%. For `CCn1c(-c2nonc2N)nc2c(C#CC(C)(C)O)nc(CN3CCCC3)cc21`, the inhibition was 1.16%. With `COc1ccccc1Nc1ncc(-c2ccccc2)o1` the inhibition was 0.7%. For `Cc1nn(C)c2cc(N(C)c3ccnc(Nc4cccc(S(N)(=O)=O)c4)n3)ccc12`, the inhibition was 0.29%. With `CCn1c(-c2nonc2N)nc2cncc(C(=O)N3CC[C@H](N)C3)c21` the inhibition was 0.42%. `O=C(Nc1n[nH]c2nc(-c3ccco3)c(Br)cc12)C1CC1` showed an inhibition of 2.76%. Work on `COc1ccc(-c2coc3ncnc(N)c23)cc1` yielded an inhibition of 1.55%. Molecule `O=C1NC(=O)C(c2cccc(Cl)c2)=C1Nc1ccc(O)c(Cl)c1` has an inhibition of 2.43%. `CS(=O)(=O)CCNCc1ccc(-c2ccc3ncnc(Nc4ccc(OCc5cccc(F)c5)c(C(F)(F)F)c4)c3c2)o1` gave an inhibition of -0.05%. Work on `O=C1NC(=O)C(c2ccccc2Cl)=C1Nc1cccc(O)c1` yielded an inhibition of 0.13%. For `COc1cc2ncn(-c3cc(OCc4ccccc4Cl)c(C(N)=O)s3)c2cc1OC`, the inhibition was 2.76%. In the case of `Nc1ncnc2occ(-c3ccc(NC(=O)Nc4cccc(C(F)(F)F)c4)cc3)c12`, the inhibition is reported as 13.3%. `COc1cc(C=NNc2ncnc3c2cnn3-c2ccccc2)ccc1O` showed an inhibition of 3.32%. With `CC1=C(C(=O)Nc2ccc3[nH]ncc3c2)C(c2ccc(Cl)c(Cl)c2)CC(=O)N1` (stereo not drawn) the inhibition was 8.43%. Work on `NC(=O)c1ccc(-c2nc(-c3ccccn3)c(-c3ccc4c(c3)OCO4)[nH]2)cc1` yielded an inhibition of -0.14%. `COc1cccc(-n2ncc3c(N/N=C/c4cccc(F)c4)ncnc32)c1` gave an inhibition of -5.17%. With `Cc1nnc(-c2ccc(C)c(-c3ccc(C(=O)Nc4cccc(C#N)c4)cc3)c2)o1` the inhibition was 0.88%. `N#Cc1c(NC(=O)c2cccc3ccccc23)sc2c1CCCC2` showed an inhibition of -0.35%. Work on `Cc1ccc(NC(=O)c2ccnc(N3CCCC3)c2)cc1-c1ccc(C(=O)NCC2CC2)cc1` yielded an inhibition of -0.86%. `COc1cc2ncn(-c3cc(OCc4ccccc4C(F)(F)F)c(C(N)=O)s3)c2cc1OC` was tested, and the inhibition was -1.16%.

Each molecule was assayed against Tyrosine-protein kinase Fgr (Homo sapiens) (UniProt P09769). Conditions: at 0.1 µM.
Chain of Tyrosine-protein kinase Fgr (Homo sapiens) (P09769 2-529 limits assumed): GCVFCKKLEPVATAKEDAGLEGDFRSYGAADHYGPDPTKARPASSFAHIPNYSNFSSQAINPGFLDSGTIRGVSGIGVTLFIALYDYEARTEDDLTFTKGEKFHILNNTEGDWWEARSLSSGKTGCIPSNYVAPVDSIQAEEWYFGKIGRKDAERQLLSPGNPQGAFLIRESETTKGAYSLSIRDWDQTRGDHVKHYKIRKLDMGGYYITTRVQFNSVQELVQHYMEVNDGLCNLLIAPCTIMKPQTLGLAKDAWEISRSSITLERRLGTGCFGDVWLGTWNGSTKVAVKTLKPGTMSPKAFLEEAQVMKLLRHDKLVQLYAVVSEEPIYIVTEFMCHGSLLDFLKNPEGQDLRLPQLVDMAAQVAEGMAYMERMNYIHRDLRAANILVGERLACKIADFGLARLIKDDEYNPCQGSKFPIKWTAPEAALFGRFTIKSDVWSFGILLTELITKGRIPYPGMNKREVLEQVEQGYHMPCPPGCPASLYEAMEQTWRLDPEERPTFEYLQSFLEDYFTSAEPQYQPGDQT
`Fc1cccc(COc2ccc(Nc3ncnc4sc(-c5cccs5)cc34)cc2Cl)c1` showed an inhibition of 1.43%. In the case of `CC1=C(C(=O)Nc2ccc3[nH]ncc3c2)C(c2ccc(F)cc2)NC(=O)N1` (stereo not drawn), the inhibition is reported as 0.15%. Molecule `CCn1c(-c2nonc2N)nc2c(N3CCCC3)nccc21` has an inhibition of -0.82%. With `NS(=O)(=O)c1ccc(N/N=C2\C(=O)Nc3ccc(C(=O)NCCc4c[nH]cn4)cc32)cc1` the inhibition was 4.54%. `CC(C)=Cc1cccc2c1/C(=N/Nc1ccc(S(N)(=O)=O)cc1)C(=O)N2` gave an inhibition of 5.76%. Work on `COc1cc2ncn(-c3cc(O[C@H](C)c4ccccc4Cl)c(C(N)=O)s3)c2cc1OC` yielded an inhibition of 8.54%. Work on `COc1cc2ncn(-c3cc(O[C@@H](C)c4ccccc4Cl)c(C(N)=O)s3)c2cc1OC` yielded an inhibition of 5.04%. For `Fc1cccc(COc2ccc(Nc3ncnc4cc(-c5ccc[nH]5)sc34)cc2Cl)c1`, the inhibition was 3.74%. In the case of `CN1CCC(C(=O)Nc2n[nH]c3nnc(-c4ccccc4)cc23)CC1`, the inhibition is reported as 5.18%. In the case of `Cn1cc(C=C2C(=O)Nc3cccnc32)c2ccccc21`, the inhibition is reported as 7.5%. Molecule `COc1ccc(-c2nn3ncccc3c2-c2ccnc(Nc3ccc(Cl)c(C(F)(F)F)c3)n2)cc1` has an inhibition of 5.75%. In the case of `NC(=O)c1cccc(Nc2nccc(Nc3cccc4[nH]ncc34)n2)c1`, the inhibition is reported as 53.6%. Work on `COc1ccc(-c2ccncc2)cc1C(N)=O` yielded an inhibition of 3.69%. `CS(=O)(=O)CCN(CC#N)Cc1ccc(-c2ccc3ncnc(Nc4ccc(OCc5cccc(F)c5)c(Cl)c4)c3c2)o1` gave an inhibition of 0.96%. With `CNC(=O)c1cncc(/C=C/c2c(Cl)cccc2Cl)c1` the inhibition was 3.11%. Molecule `CCn1c(-c2nonc2N)nc2c(C#CC(C)(C)O)nc(CN3CCCC3)cc21` has an inhibition of -1.03%. Molecule `COc1ccccc1Nc1ncc(-c2ccccc2)o1` has an inhibition of 5.21%. `Cc1nn(C)c2cc(N(C)c3ccnc(Nc4cccc(S(N)(=O)=O)c4)n3)ccc12` showed an inhibition of 14.8%. `CCn1c(-c2nonc2N)nc2cncc(C(=O)N3CC[C@H](N)C3)c21` was tested, and the inhibition was 3.4%. Work on `O=C(Nc1n[nH]c2nc(-c3ccco3)c(Br)cc12)C1CC1` yielded an inhibition of 2.88%. `COc1ccc(-c2coc3ncnc(N)c23)cc1` gave an inhibition of 0.55%. `O=C1NC(=O)C(c2cccc(Cl)c2)=C1Nc1ccc(O)c(Cl)c1` gave an inhibition of -2.2%. `CS(=O)(=O)CCNCc1ccc(-c2ccc3ncnc(Nc4ccc(OCc5cccc(F)c5)c(C(F)(F)F)c4)c3c2)o1` showed an inhibition of 3.99%. `O=C1NC(=O)C(c2ccccc2Cl)=C1Nc1cccc(O)c1` showed an inhibition of 1.27%. `COc1cc2ncn(-c3cc(OCc4ccccc4Cl)c(C(N)=O)s3)c2cc1OC` showed an inhibition of 3.61%. For `Nc1ncnc2occ(-c3ccc(NC(=O)Nc4cccc(C(F)(F)F)c4)cc3)c12`, the inhibition was 3.07%. For `COc1cc(C=NNc2ncnc3c2cnn3-c2ccccc2)ccc1O`, the inhibition was 12.8%. Molecule `CC1=C(C(=O)Nc2ccc3[nH]ncc3c2)C(c2ccc(Cl)c(Cl)c2)CC(=O)N1` (stereo not drawn) has an inhibition of 1.97%. With `NC(=O)c1ccc(-c2nc(-c3ccccn3)c(-c3ccc4c(c3)OCO4)[nH]2)cc1` the inhibition was 3.69%. With `COc1cccc(-n2ncc3c(N/N=C/c4cccc(F)c4)ncnc32)c1` the inhibition was 7.31%. `Cc1nnc(-c2ccc(C)c(-c3ccc(C(=O)Nc4cccc(C#N)c4)cc3)c2)o1` showed an inhibition of 4.67%. Work on `N#Cc1c(NC(=O)c2cccc3ccccc23)sc2c1CCCC2` yielded an inhibition of 1.53%. Molecule `Cc1ccc(NC(=O)c2ccnc(N3CCCC3)c2)cc1-c1ccc(C(=O)NCC2CC2)cc1` has an inhibition of 1.54%. In the case of `COc1cc2ncn(-c3cc(OCc4ccccc4C(F)(F)F)c(C(N)=O)s3)c2cc1OC`, the inhibition is reported as 4.79%.
